Laboratory results: PubChem BioAssay (NCATS)
Records with an inconclusive call do not appear. Activity calls are given as the source filed them. Calls come from the whole dose curve; as a rule, active = well fitted curve in the direction sought with a large enough effect; inconclusive = small, poorly fitted or top-dose-only effect, or another doubt; inactive = no such curve, though single readings can be large; an effect the other way counts as inactive or inconclusive.

Columns and labels:
[1] = Quantitative High-Throughput drug screen in 47 multiple myeloma cell lines against the NCATS MIPE library collection: Karpas417_ECACC cell viability assay (AID 1918961); details: Karpas417 myeloma viability, CellTiter-Glo ATP luminescence, 48 h; viability (% of DMSO): at 45.8 µM (top of the series)
In short: (§1)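 Luminescent ATP measurement with CellTiter-Glo gives viability, scaled between DMSO-only wells (100%) and media-only wells (0%). Cells, 500 per well, faced library compounds for 48 hours at 37C.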

[2] = Quantitative High-Throughput drug screen in 47 multiple myeloma cell lines against the NCATS MIPE library collection: KHM11_PLB cell viability assay (AID 1918962); note: nearly all actives have a fitted effect of over 35% in size
In short: (§2)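 qHTS of the MIPE 4.0 collection: 500 myeloma cells/well, 48 h drug exposure at 37C in 5% CO2, then CellTiter-Glo for 5 min at room temperature before luminescence reading.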

[3] = Quantitative High-Throughput drug screen in 47 multiple myeloma cell lines against the NCATS MIPE library collection: JIM3_ECACC cell viability assay (AID 1918963; note: nearly all actives have a fitted effect of over 35% in size)
In short: as §2

[4] = Quantitative High-Throughput drug screen in 47 multiple myeloma cell lines against the NCATS MIPE library collection: JIM1_ECACC cell viability assay (AID 1918964)
In short: (§3)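 Primary qHTS used for cherry-picking: cells at 500/well, library compounds for 48 h (37C, 5% CO2), luminescent ATP assay.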

[5] = Quantitative High-Throughput drug screen in 47 multiple myeloma cell lines against the NCATS MIPE library collection: JJN3_DSMZ cell viability assay (AID 1918966; note: nearly all actives have a fitted effect of over 50% in size)
In short: as §3

[6] = Quantitative High-Throughput drug screen in 47 multiple myeloma cell lines against the NCATS MIPE library collection: H1112_PLB cell viability assay (AID 1918967; note: nearly all actives have a fitted effect of over 30% in size)
In short: as §3

[7] = Quantitative High-Throughput drug screen in 47 multiple myeloma cell lines against the NCATS MIPE library collection: Karpas25_ECACC cell viability assay (AID 1918968; note: nearly all actives have a fitted effect of over 35% in size)
In short: as §3

[8] = Quantitative High-Throughput drug screen in 47 multiple myeloma cell lines against the NCATS MIPE library collection: KMS27_JCRB cell viability assay (AID 1918970); note: nearly all actives have a fitted effect of over 30% in size
In short: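 Myeloma cells (500 per well) were exposed to MIPE 4.0 compounds for 48 h at 37 °C, 5% CO2; viability was read as ATP luminescence with CellTiter-Glo, normalized to DMSO-only (100%) and media-only (0%) wells.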

[9] = Quantitative High-Throughput drug screen in 47 multiple myeloma cell lines against the NCATS MIPE library collection: KMS12PE_JCRB cell viability assay (AID 1918972); note: nearly all actives have a fitted effect of over 30% in size
In short: as §1

[10] = Quantitative High-Throughput drug screen in 47 multiple myeloma cell lines against the NCATS MIPE library collection: KMS20_JCRB cell viability assay (AID 1918973); note: nearly all actives have a fitted effect of over 45% in size
In short: as §3

[11] = Quantitative High-Throughput drug screen in 47 multiple myeloma cell lines against the NCATS MIPE library collection: MOLP8_DSMZ cell viability assay (AID 1918977); note: nearly all actives have a fitted effect of over 45% in size
In short: (§4)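 qHTS format: cells plated (500/well), pin-dosed with MIPE 4.0 compounds, kept 48 h at 37 °C. Readout was CellTiter-Glo luminescence, median RLU.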

[12] = Quantitative High-Throughput drug screen in 47 multiple myeloma cell lines against the NCATS MIPE library collection: MM1S_ATCC cell viability assay (AID 1918980); note: nearly all actives have a fitted effect of over 45% in size
In short: as §4

[13] = Quantitative High-Throughput drug screen in 47 multiple myeloma cell lines against the NCATS MIPE library collection: MM1R_ATCC cell viability assay (AID 1918981); note: nearly all actives have a fitted effect of over 35% in size
In short: as §4

[14] = Quantitative High-Throughput drug screen in 47 multiple myeloma cell lines against the NCATS MIPE library collection: KMS12BM_JCRB cell viability assay (AID 1918971); note: nearly all actives have a fitted effect of over 35% in size
In short: (§5)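 Inhibition of cell viability is measured here. Each line was plated at 500 cells per well, treated with MIPE 4.0 drugs, kept 48 hours at 37C, then assayed for ATP content by CellTiter-Glo luminescence.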

[15] = Quantitative High-Throughput drug screen in 47 multiple myeloma cell lines against the NCATS MIPE library collection: KMS26_JCRB cell viability assay (AID 1918975); note: nearly all actives have a fitted effect of over 45% in size
In short: as §5

[16] = Quantitative High-Throughput drug screen in 47 multiple myeloma cell lines against the NCATS MIPE library collection: NCIH929_DSMZ cell viability assay (AID 1918978); note: nearly all actives have a fitted effect of over 35% in size
In short: as §4

[17] = Quantitative High-Throughput drug screen in 47 multiple myeloma cell lines against the NCATS MIPE library collection: LP1_DSMZ cell viability assay (AID 1918982); note: nearly all actives have a fitted effect of over 35% in size
In short: as §4

[18] = Quantitative High-Throughput drug screen in 47 multiple myeloma cell lines against the NCATS MIPE library collection: INA6_PLB cell viability assay (AID 1918965; note: nearly all actives have a fitted effect of over 55% in size)
In short: as §1

[19] = Quantitative High-Throughput drug screen in 47 multiple myeloma cell lines against the NCATS MIPE library collection: MMM1_PLB cell viability assay (AID 1918976); note: nearly all actives have a fitted effect of over 35% in size
In short: as §4

[20] = Quantitative High-Throughput drug screen in 47 multiple myeloma cell lines against the NCATS MIPE library collection: OCIMY1_PLB cell viability assay (AID 1918979); note: nearly all actives have a fitted effect of over 35% in size
In short: as §4

Measured: Potency
Potency is the fitted concentration of half-maximal effect.

CC(C)NCC(O)c1ccc(O)c(O)c1 (configuration not stated)
active: [1] 1.48 µM | [4] 13.2 µM | [5] 20.9 µM | [7] 0.0418 µM | [8] 1.18 µM | [9] 5.26 µM | [10] 1.18 µM | [11] 23.5 µM | [12] 0.166 µM | [13] 4.18 µM
inactive: [2] | [3] | [6]

CN(C)c1nc(N(C)C)nc(N(C)C)n1
not listed: [2] | [4] | [5] | [11] | [12] | [18] | [19] | [20]
inactive: all other assays above

NC(=O)NO
active: [1] 1.48 µM | [3] 0.187 µM | [4] 1.66 µM | [18] 0.166 µM | [5] 2.35 µM | [6] 2.96 µM | [7] 0.166 µM | [8] 0.743 µM | [14] 1.48 µM | [9] 0.833 µM | [10] 0.0935 µM | [15] 1.18 µM | [11] 3.32 µM | [16] 0.743 µM | [12] 0.935 µM | [13] 1.18 µM | [17] 2.64 µM

C[C@@H]1CC(=O)NN=C1c1ccc(NN=C(C#N)C#N)cc1
active: [3] 20.9 µM | [18] 18.7 µM | [5] 20.9 µM | [6] 20.9 µM | [7] 18.7 µM | [14] 18.7 µM | [11] 26.4 µM | [16] 20.9 µM | [12] 23.5 µM | [13] 20.9 µM | [17] 20.9 µM
inactive: [4] | [8] | [9]

CC#C[C@]1(O)CC[C@H]2[C@@H]3CCC4=CC(=O)CCC4=C3[C@@H](c3ccc(N(C)C)cc3)C[C@@]21C
active: [1] 0.526 µM | [2] 1.87 µM | [3] 1.18 µM | [4] 0.526 µM | [18] 0.662 µM | [5] 1.48 µM | [6] 0.743 µM | [7] 0.372 µM | [8] 0.264 µM | [14] 1.18 µM | [9] 0.469 µM | [10] 0.743 µM | [15] 4.18 µM | [11] 2.35 µM | [16] 0.418 µM | [12] 0.187 µM | [13] 0.743 µM | [17] 2.64 µM

CCN1CCCC1CNC(=O)c1cc(S(=O)(=O)CC)c(N)cc1OC (configuration not stated)
active: [19] 5.26 µM
not listed: [1] | [2] | [12] | [14] | [16] | [20]
inactive: all other assays above

Nc1ccn([C@H]2CC[C@@H](CO)O2)c(=O)n1
active: [3] 26.4 µM
inactive: [1] | [6] | [9] | [15] | [11]

CS(=O)(=O)CCNCc1ccc(-c2ccc3ncnc(Nc4ccc(OCc5cccc(F)c5)c(Cl)c4)c3c2)o1
active: [1] 6.62 µM | [3] 1.18 µM | [4] 6.62 µM | [18] 3.32 µM | [6] 0.0743 µM | [7] 0.372 µM | [8] 10.5 µM | [14] 20.9 µM | [9] 4.69 µM | [10] 1.48 µM | [15] 16.6 µM | [11] 26.4 µM | [16] 0.264 µM | [12] 0.166 µM | [13] 18.7 µM | [17] 18.7 µM

CC(C)NCC(O)COc1ccc(CCOCC2CC2)cc1 (configuration not stated)
active: [12] 16.6 µM
not listed: [5] | [10] | [11] | [14] | [19]
inactive: all other assays above

Cc1cnc(C(=O)NCCc2ccc(S(=O)(=O)NC(=O)NC3CCCCC3)cc2)cn1
inactive: [1] | [8] | [11] | [16] | [20]
active: [3] 18.7 µM | [14] 18.7 µM | [9] 14.8 µM | [17] 20.9 µM

Cn1cnc2c1c(=O)[nH]c(=O)n2C
active: [1] 9.35 µM | [3] 16.6 µM | [4] 4.69 µM | [18] 7.43 µM | [5] 16.6 µM | [6] 18.7 µM | [7] 9.35 µM | [8] 9.35 µM | [14] 18.7 µM | [9] 5.9 µM | [10] 5.9 µM | [15] 20.9 µM | [11] 16.6 µM | [16] 16.6 µM | [20] 23.5 µM | [12] 29.6 µM | [13] 18.7 µM | [17] 16.6 µM
